According to PubChem BioAssay (EPA / NIEHS):
Inconclusive results are not listed. Calls of active or inactive are those of the source. The calls were made as follows: active = hit-call score of the fitted dose curve at least 0.9, where 1 is the maximum; inconclusive = response in the unintended direction; inactive = score below 0.9.

Target: human Peripheral-type Benzodiazepine Receptor (PBR), TSPO (gene 706) (UniProt P30536)
Assay: NVS_MP_hPBR: NovaScreen (NVS) Membrane Protein Assay for human Peripheral-type Benzodiazepine Receptor (PBR) (AID 2283331)
Protocol: NVS_MP_hPBR is a biochemical, single-readout assay that uses extracted gene-proteins from Human colonic cell membranes in a tissue-based cell-free assay. Measurements were taken 1 hour after chemical dosing in a 48-well plate.NVS_MP_hPBR is one of one assay component(s) measured or calculated from the NVS_MP_hPBR assay. It is designed to make measurements of radioligand binding, a form of binding reporter, as detected with scintillation counting signals by Filter-based radiodetection technology.Data from the assay component NVS_MP_hPBR was analyzed into 1 assay endpoint. This assay endpoint, NVS_MP_hPBR, was analyzed in the positive analysis fitting direction relative to DMSO as the negative control and baseline of activity. Using a type of binding reporter, loss-of-signal activity can be used to understand changes in the binding as they relate to the gene TSPO. Furthermore, this assay endpoint can be referred to as a primary readout, because the performed assay has only produced 1 assay endpoint. To generalize the intended target to other relatable targets, this assay endpoint is annotated to the transporter intended target family, where the subfamily is cholesterol transporter.
Binding assays used specific radioligands (tritiated, iodinated) with non-radioactive competitive displacement ligands in agonist or antagonist protocols (as indicated) and various reference compounds and inhibitors to titrate specific binding to receptors and transporters. Most enzyme assays (CYPs, kinases, phosphatases, proteases, HDACs) used recombinant protein and specific substrates (fluorescence mostly, some colorimetric and radioactive) and inhibitors, followed by a biochemical separation of substrate and product. All assays for the biochemical HTS were initially run in duplicate at a single concentration (10 uM for CYP450 assays and 25 uM for all others). […] Each assay was run with positive and negative controls, and concurrent controls on every plate. The follow-up (secondary) screen tested active chemical-pairs in concentration series, as well as a few additional assays not tested in the primary screen, some selected negative inactives, and several cases re-run in the concentration series for confirmatory purposes.

Chain of human Peripheral-type Benzodiazepine Receptor (PBR), TSPO (gene 706) (P30536 whole entry, looked up): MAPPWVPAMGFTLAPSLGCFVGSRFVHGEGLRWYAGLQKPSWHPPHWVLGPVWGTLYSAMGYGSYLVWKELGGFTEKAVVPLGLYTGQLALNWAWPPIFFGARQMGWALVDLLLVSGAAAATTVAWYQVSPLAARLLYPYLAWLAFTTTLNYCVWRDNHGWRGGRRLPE

SMILES | AC50 | outcome
CCCCCCCOC(=O)c1ccc(O)cc1 | 2.98 µM (active) | –
CC/C=C\C/C=C\C/C=C\CCCCCCCC(=O)OC | 7.69 µM (active) | –
CCOC(=O)C1=NN(c2ccc(Cl)cc2Cl)C(C)(C(=O)OCC)C1 (stereo not drawn) | 10.9 µM (active) | –
COc1ccc(-c2coc3cc(O)cc(O)c3c2=O)cc1 | 0.293 µM (active) | –
CCOC(=O)C1=NOC(c2ccccc2)(c2ccccc2)C1 | 8.19 µM (active) | –
C/C=C/C=C/CCCCCCCO | 12.2 µM (active) | –
O=C(Oc1ccccc1)c1ccccc1C(=O)Oc1ccccc1 | 1.78 µM (active) | –
O=C(O)c1cc(O)c2ccccc2c1O | 18 µM (active) | –
O=C(OCc1ccccc1)c1ccc(O)cc1 | 6.36 µM (active) | –
CCCCNS(=O)(=O)c1ccc(C)cc1 | 7.96 µM (active) | –
COC(OC)(C(=O)c1ccccc1)c1ccccc1 | 21.9 µM (active) | –
CN(C)c1ccc2nc3ccc(=[N+](C)C)cc-3sc2c1 | 10.2 µM (active) | –
CC(Cl)COP(=O)(OCC(C)Cl)OCC(C)Cl (stereo not drawn) | 25 µM (active) | –
COc1ccc(C(=O)/C(Br)=C\C(=O)O)cc1 | 9.63 µM (active) | –
CCCCNC(=S)NCCCC | – | inactive
CCCCC/C=C\C/C=C\CCCCCCCC(=O)O | 5.35 µM (active) | –
C=CCOC(=O)c1ccc(C(=O)OCC=C)c(C(=O)OCC=C)c1 | 9.19 µM (active) | –
C=C1C[C@H]2[C@@H]3C=C(C)C4=CC(=O)CC[C@]4(C)[C@H]3CC[C@]2(C)[C@@]1(OC(C)=O)C(C)=O | 0.732 µM (active) | –
